EphB4 ephrin blk – EphB4-ephrin-B2 interaction antagonists, primary screen, biochemical, TNYL-RAW peptide probe, fluorescence polarization. Ephrin type-B receptor 4 (Homo sapiens), P54760. 97,000 tested, 0.15% active. inhibition, % at 7 µM. EphB4 LBD / TNYL-RAW-Alexa532 peptide;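 active means inhibition above the screen-wide mean inhibition plus 3 SD, cut at about 15% in these data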;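 further: 0% = DMSO wells and 100% = excess unlabeled TNYL-RAW peptide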
CYP2C9 inhib – blockers of cytochrome P450 2C9 activity – biochemical, luminescence, ADME assay, primary screen; P11712; CYP2C9 Supersomes, luciferin-H conversion; inhibition, % at 5 µM; 96,000 tested, 20% active;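 active means blocking of liver enzyme CYP2C9 beyond about 50% at 5 µM, limit read from the data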
CYP2C9 act – human CYP2C9 activators, primary screen, biochemical, luminescence. Cytochrome P450 2C9 (Homo sapiens), P11712. recombinant CYP2C9, luciferin-H conversion; active compounds read high; factor 1 = untreated enzyme, 0 = blocked. activation factor at 5 µM. 96,000 tested, 1.4% active. AID 1024, 2008;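 active means activation factor of 2 or more for CYP2C9 at a 5 µM dose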;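 further: 0 = sulfaphenazole-blocked wells and 1 = vehicle-only wells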
CYP2C19 act – human CYP2C19 activators, primary screen, biochemical, luminescence; activation factor at 5 µM; recombinant CYP2C19, luciferin-H EGE luminescence; active compounds read high; 0 = fully inhibited enzyme, 1 = untreated enzyme; 96,000 tested, under 10 active; Cytochrome P450 2C19 (Homo sapiens), P33261;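 active means activation factor of at least 2 at 5 µM in the primary screen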;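 further: 0 = wells with 2.5 mM tranylcypromine and 1 = vehicle-only wells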
Target sequence (P33261 whole entry, looked up): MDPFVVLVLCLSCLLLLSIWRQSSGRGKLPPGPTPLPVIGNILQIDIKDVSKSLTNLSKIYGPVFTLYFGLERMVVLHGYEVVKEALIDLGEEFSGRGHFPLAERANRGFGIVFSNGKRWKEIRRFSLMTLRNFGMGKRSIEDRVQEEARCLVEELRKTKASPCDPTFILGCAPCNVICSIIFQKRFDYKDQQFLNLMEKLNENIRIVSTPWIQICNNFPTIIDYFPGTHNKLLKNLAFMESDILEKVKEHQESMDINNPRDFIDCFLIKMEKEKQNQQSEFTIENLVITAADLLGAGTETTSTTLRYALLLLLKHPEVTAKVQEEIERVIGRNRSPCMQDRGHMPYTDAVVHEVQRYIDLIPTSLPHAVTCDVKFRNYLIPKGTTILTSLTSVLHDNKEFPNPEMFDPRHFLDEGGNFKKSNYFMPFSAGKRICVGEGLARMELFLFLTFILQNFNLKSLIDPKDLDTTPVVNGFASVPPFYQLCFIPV
CYP2C19 inh – blockers of cytochrome P450 2C19 activity – biochemical, luminescence, ADME assay, primary screen. P33261. CYP2C19 Supersomes, luciferin-H EGE luminescence, 30 min. inhibition, % at 5 µM. 96,000 tested, 21% active. AID 778, 2007;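 active means CYP2C19 inhibition above a set limit at 5 µM in the primary screen, cut at about 50% in these data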;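 further: plate controls were negative control wells for no effect and 2.5 mM tranylcypromine positive control for full effect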
* hit, by the source's call; / = no result given. Compounds with a hit are over-represented: about 27% of the library has one in this group of screens.

SMILES	EphB4 ephrin blk	CYP2C9 inhib	CYP2C9 act	CYP2C19 act	CYP2C19 inh
Cc1ccc(N2CC(C(=O)NCc3ccc4c(c3)OCO4)CC2=O)cc1C (stereo not given)	-2	-124	2.2*	0.9	8
CCc1nnc(NC(=O)c2c(O)c3cccc4c3n(c2=O)CC4)s1	/	-2	1	1.1	-5
CCC(CC)c1nnc(NC(=O)Oc2ccccc2)s1	4	56*	0.4	0.9	5
O=C(Nc1ccccc1C(=O)NC1CCCC1)NC1CCCC1	-2	14	0.9	0.7	26
CCCCOc1ccc(CNC(=O)NS(=O)(=O)c2ccc(OCC)cc2)cc1	-6	86*	0.1	0.9	10
N#CC1=C(N)SC(N)=C(C#N)C1c1c(Cl)cccc1Cl	-2	95*	0	0.1	89*
Cc1cccc(OCCCCc2c(C)n[nH]c2C)c1C	4	74*	0.3	0.1	88*
COc1ccc(C(=O)NC2CCN(C(=S)Nc3cccc(C)c3C)CC2)cc1	-2	-13	1.1	1.1	-8
CCOC(=O)c1c(C)oc2cc(Br)c(OC(C)C(=O)OCC)cc12 (stereo not given)	1	91*	0.1	0.1	94*
Cc1ccc2cc(COC(=O)C3CCCO3)c(=O)[nH]c2c1 (stereo not given)	-1	4	1	1	0
CN(C)c1nc(SCc2ccc(Cl)cc2)nc2c1CCCC2	2	86*	0.1	0.3	69*
O=C(c1cc2ccccc2oc1=O)N1CCSC1c1ccco1 (stereo not given)	4	-155	2.5*	0.4	56*
Oc1ccccc1-c1n[nH]c(=S)n1Cc1ccco1	-7	-10	1.1	0.8	18
Cc1cc(Oc2ccccc2)nc2ccc(O)cc12	/	-85	1.9	0.2	80*
COCCNC(=O)C(c1cccs1)N(C(=O)Cn1nnc2ccccc21)c1ccccc1 (stereo not given)	1	-10	1.1	1.1	-12
Cc1cc(C)cc(N(C(=O)Cc2cccs2)C(C(=O)NC2CCCC2)c2ccc(C)o2)c1 (stereo not given)	-6	17	0.8	1	2
O=C(Cc1ccccc1)N1CCC(O)(c2cccnc2)CC1	-2	7	0.9	1.1	-7
CC(C)(C)SCCNS(=O)(=O)c1ccc(F)cc1	-5	40	0.6	0.9	14
COCC(C)OC(=O)C(C#N)c1nc2ccccc2nc1N1CCN(Cc2ccccc2)CC1 (stereo not given)	3	90*	0.1	0.3	74*
Cc1sc2ncn3c(C)nnc3c2c1C	15	31	0.7	1.1	-8
C=C(C)COc1ccc(-c2nc(N)nc(C)c2Oc2ccccc2OC)c(O)c1	-5	24	0.8	0.8	17
CCOc1cc(S(=O)(=O)Nc2cc(C)cc(C)c2)ccc1Cl	3	-97	2*	0	98*
COc1ccc(-c2nc3scc(-c4ccccc4)n3n2)cc1	0	5	0.9	1	1
NC(=O)c1ccsc1NC(=O)COC(=O)C1CCCN1C(=O)c1cccs1 (stereo not given)	1	72*	0.3	0.3	72*
Cc1cnc(C(=O)Nc2cccc3ncccc23)cn1	-4	2	1	0.9	10
SMILES	EphB4 ephrin blk	CYP2C9 inhib	CYP2C9 act	CYP2C19 act	CYP2C19 inh
O=C(CCCC(=O)N(CC(=O)NC1CCCCC1)Cc1ccco1)Nc1ccccn1	/	10	0.9	0.9	6
O=C(Nc1ccc(-c2nc3ccccc3[nH]2)cc1)c1ccco1	/	39	0.6	0.3	66*
O=C(O)c1ccccc1N/N=C\c1ccnc2ccccc12	-6	4	1	1.1	-10
COC(=O)c1c(NS(=O)(=O)c2cccs2)sc2c1CCCC2	0	-28	1.3	1	-2
CCSc1nc2c(cnn2-c2ccc(C)c(C)c2)c(=O)[nH]1	-2	0	1	0.7	34
O=C(c1ccco1)N1CCN(c2nc(C3CC3)nc3sc4c(c23)CCCC4)CC1	-1	70*	0.3	0.6	36
Cn1c(=O)oc2cc(S(=O)(=O)NCC3CCCO3)ccc21 (stereo not given)	2	/	/	/	/
O=C1N/C(=N\N=C\c2cccnc2)SC1Cc1ccc(SC(F)F)cc1 (stereo not given)	3	53*	0.5	1	2
COc1cc(OC)nc(NC(=O)COC(=O)C2CCCCC2)n1	-4	31	0.7	0.7	29
CC1=NN(C(=O)Cc2ccc([N+](=O)[O-])cc2)C(O)(c2cccnc2)C1 (stereo not given)	1	10	0.9	0.7	33

High-throughput results from PubChem.
